Molecular target: ENO2
Assay: pooled miR-30 sensor sort-seq; sequence = guide strand
Settings: shRNA
Note: reference of the scale not given here.

Row | Sequence | sensor-assay potency score (higher = more potent)
1 | TAGAGATCCACCTCCACTGTGG | 0.0832
2 | TTGGATGGCTTCAGTGACCGAG | 0.159
3 | TAGTCCCTGACAAAGTCCTGGT | -0.652
4 | TTGGCTGTGAACTTGGACCAGG | -0.413
5 | TTTGCCTAAGTAACGCTGTTTG | -1.32
6 | TATAGAGATCCACCTCCACTGT | -0.931
7 | TTGAGTGTATGGTAGACCTCTG | -0.0986
8 | TTGTCCTTGATGACTCCCTTGA | -0.328
9 | TTGAGCAGCAGACAGTTGCAGG | -0.936
10 | TTTGTCTCCATCCCTCAGCTCC | -0.755
11 | TTGATGACTCCCTTGAGTGTAT | -0.705
12 | TATGGTAGACCTCTGCACCTAG | 0.499
13 | TGATGTATCGGGAAGGATCAGT | -0.0535
14 | ATTGGTGGCATCCTTGCCGTAT | -0.654
15 | TTCAGTGACCGAGCCGATCTGG | -0.433
16 | TACATTGGCTGTGAACTTGGAC | 0.428
17 | TATTTGTCCTTGATGACTCCCT | 0.308
18 | TTCCTCAATTCTCATGAGCTGG | -0.892
19 | TTGGATTTGTTCTCAGTCCCAT | 0.271
20 | TAGACCTCTGCACCTAGTCGCA | -1.03
21 | TTTTGGGTTGGTCACTGTCAGG | -1.77
22 | TTTCTCTTGCTCCACCACAGAG | -1.22
23 | TCTAACACCTCAGCACACCAAC | -0.842
24 | TTCTCTTGCTCCACCACAGAGA | -1.02

Molecular target: ENPP7
Assay: as above
Settings: shRNA

Row | Sequence | sensor-assay potency score (higher = more potent)
25 | TTGCGCGCGATGCTCTCCCGGA | -1.29
26 | TAGTCCAGGAGCTCAAACTCGA | -0.814
27 | TTGTAGACGTGGAGCTTGGGGT | -0.738
28 | TAGGGCAGCTTCACCTTGCTGG | -0.078
29 | TACATGTTGTGAACCACCCCGT | -0.259
30 | TTCTTGTAGACGTGGAGCTTGG | -0.97
31 | TTGAACTGGACGTTAATTCTCC | -0.264
32 | TTGTAGTTGTGTGCGATGCCTT | -0.915
33 | TTCATGTCCATGTCCTTGTTGT | -0.0468
34 | TTTAGGGAGCAGCATCCCGTTT | -1.36
35 | TTGTCCACGGTCGTCATGCCGT | -1.22
36 | TCGCTCTCCACTCCGTCTCATT | -1.59

Molecular target: ENTHD1
Assay: as above
Settings: shRNA

Row | Sequence | sensor-assay potency score (higher = more potent)
37 | TTAAGTTCTTGGATCACTGTGC | 0.62
38 | TATTTGTAAAGATACCATCTGA | -0.616
39 | TTACAATCTCCTTCACTCGGTC | 0.0777
